This is a sample that favours compounds with a hit; in the whole collection about 2.2% have one here.
FUS yeast rescue = FUS proteinopathy suppression in yeast | S. cerevisiae FUS-expressing, growth rescue, OD600, 24 h | Potency, µM (top dose mostly 76.6 µM), usual class: activators | actives 0.24% (n = 390,000) | AID 1347120; note: nearly all actives have a fitted effect of over 55% in size
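Quantitative HTS measuring growth restoration of FUS-toxic yeast. Galactose-induced cells (OD 0.005) were exposed 24hr at 30C to compounds at several concentrations, then absorbance at 600 nm was recorded.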
Abeta rescue = compounds reversing amyloid beta toxicity in yeast. yeast expressing A-beta42, growth rescue, OD600, 48 h; response scale: 0% DMSO, 100% iron-clioquinol control. Potency, µM (titrated, usually from 46.1 µM), most hits filed as activators. actives 0.063% (n = 410,000); note: nearly all actives have a fitted effect of over 55% in size
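Growth rescue measured by 600 nm absorbance after 48 h yeast culture at 30 C with compound. Values normalized between DMSO and an equimolar ferric chloride plus clioquinol control.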
aSyn rescue = alpha-synuclein toxicity inhibition in yeast. Yeast expressing alpha-synuclein, growth rescue, BacTiter-Glo, 24 h. Potency, µM (highest dose often 46.1 µM), most hits filed as activators. actives 0.14% (n = 370,000); note: nearly all actives have a fitted effect of over 65% in size
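Galactose-induced alpha-syn yeast (OD600=0.02, raffinose-pregrown) + pinned cpd, 24 hr, 30 deg C; growth by BacTiter-Glo luminescence. Growth restoration scores as activation.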
TDP-43 yeast inh = rescues yeast growth from TDP-43 toxicity. TDP-43 expressing yeast growth rescue, BacTiter-Glo, 24 h. Potency, µM (highest dose often 46.1 µM), hits mostly activators. actives 1.8% (n = 410,000); note: nearly all actives have a fitted effect of over 50% in size
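Galactose-induced TDP-43 yeast, OD600=0.02, compound pinned; 24 hr, 30 deg C; BacTiter-Glo luminescence for growth. Inhibitors of TDP-43 toxicity read as activators.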
Mito fusion yeast = blocks mitochondrial division or promotes mitochondrial fusion; S. cerevisiae fusion-defective mutant growth rescue, CellTiterGlo 48 h; Potency, µM (series often up to 46.1 µM), usual class: activators; actives 0.23% (n = 320,000); note: nearly all actives have a fitted effect of over 45% in size
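Luminescent cell viability in 1536-well qHTS format served as the measure of rescued growth in ts fusion-mutant S. cerevisiae cultured on non-fermentable YPEG for 48 hours at 37C.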
Of the large screens only hits and unclear results are named; the others gave an inactive call. Calls come from the whole dose curve; as a rule, active = well fitted curve in the direction sought with a large enough effect; inconclusive = small, poorly fitted or top-dose-only effect, or another doubt; inactive = no such curve, though single readings can be large; an effect the other way counts as inactive or inconclusive.

O=[N+]([O-])c1ccccc1S(=O)(=O)NCc1ccccn1	none (no result: FUS yeast rescue, Abeta rescue, TDP-43 yeast inh, Mito fusion yeast)
CC(=O)N[C@@H]1C[C@@H]2O[C@H](CO)CC[C@@H]2O[C@@H]1CCc1ccc(-c2ccc(F)cc2)cc1	none (no result: Abeta rescue, aSyn rescue, TDP-43 yeast inh, Mito fusion yeast)
Oc1cc(Nc2ccc(N3CCCCC3)cc2)cc2cccnc12	none (no result: FUS yeast rescue, Abeta rescue, aSyn rescue, TDP-43 yeast inh)
Cc1csc(NC(=O)c2sccc2C)n1	none
COc1ccc(Br)cc1S(=O)(=O)NCCc1cccs1	aSyn rescue inconclusive, TDP-43 yeast inh 20µM (no result: Mito fusion yeast)
O=C(Nc1ccc(C2CC2(Cl)Cl)cc1)c1ccccc1Br (stereo not drawn)	Mito fusion yeast 14µM (no result: FUS yeast rescue)
COCc1ccc(-c2c(-c3ccsc3)oc(=O)c3cc(OC)c(OC)cc23)cc1	none (no result: Mito fusion yeast)
COCCNC(=O)Cn1nc(-c2ccc(C)cc2)c2ccccc2c1=O	none
Cc1ccccc1C(=O)N1CCC(Oc2cccnc2)CC1	none (no result: Abeta rescue, aSyn rescue, TDP-43 yeast inh, Mito fusion yeast)
O=[N+]([O-])c1ccc(N2CCN(C(=S)NC3CCCCC3)CC2)cc1	Abeta rescue inconclusive, TDP-43 yeast inh 13µM
CC(C)Oc1ccc(CNC(=O)CCCn2c(=O)c3cccn3c3cccnc32)cc1	FUS yeast rescue inconclusive (no result: aSyn rescue, Mito fusion yeast)
CC(C)(C)c1cc2nc(NCc3cccc(Cl)c3)ccn2n1	Abeta rescue inconclusive, aSyn rescue inconclusive, TDP-43 yeast inh 25µM (no result: Mito fusion yeast)
CCc1c(C)sc(NC(=S)Nc2cccnc2)c1C(=O)OC	TDP-43 yeast inh 25µM
O=C(Cc1ccccc1)Nc1ccc2[nH]ncc2c1	none
O=C(Nc1cccc(C(F)(F)F)c1)OCCCN1CCC2(CCC(c3ccccc3)CC2)C1=O (stereo not drawn)	none (no result: Abeta rescue, aSyn rescue, TDP-43 yeast inh, Mito fusion yeast)
CC(C)(C)NS(=O)(=O)c1ccc(C(=O)Nc2ccc3c(c2)OCO3)cc1	Mito fusion yeast 35µM
COc1ccc2cc3cc(C(=O)NCCN4CCN(Cc5ccccc5)CC4)oc3nc2c1	none
CCc1nc(SCc2ccc(Cl)cc2)n[nH]1	TDP-43 yeast inh 13µM
COc1ccc(-c2nc(NC(=O)Cn3cnnn3)sc2C)cc1	none
Cc1ccc(Nc2ccc([N+](=O)[O-])cn2)cc1Cl	TDP-43 yeast inh 0.891µM
COCCn1c(SCc2ccc(F)cc2)nc2ccccc2c1=O	TDP-43 yeast inh 18µM
CCOC(=O)c1c(-c2ccc(F)cc2)csc1NC(=O)CCN1CCOCC1	Mito fusion yeast 11µM (no result: FUS yeast rescue)
CC(C)CNc1cccc2c1S(=O)(=O)N(Cc1cn(Cc3cccc(F)c3)nn1)Cc1ccccc1O2	none (no result: Abeta rescue, aSyn rescue, TDP-43 yeast inh, Mito fusion yeast)
CN(C)c1ccc(C(=O)OCC(=O)NC2CCCCCC2)cc1	none
CC1CCCC(NC(=O)COC(=O)c2cccs2)C1C (stereo not drawn)	Abeta rescue inconclusive, TDP-43 yeast inh 11µM
COc1ccc(Nc2cccccc2=O)cc1	TDP-43 yeast inh 11µM
O=C1/C(=C\c2ccc(O)c(O)c2)SC(=S)N1Cc1ccccc1	Mito fusion yeast 12.6µM
COc1cccc(-n2c(-c3ccccc3F)nc3c(cnn3-c3ccc(C)cc3)c2=O)c1	FUS yeast rescue 16µM (no result: aSyn rescue, Mito fusion yeast)
Cc1cc(Sc2ncnc(N)c2[N+](=O)[O-])ncn1	TDP-43 yeast inh 22µM
COc1cc(CCCN2CCNC[C@@H]2CC2CCCCC2)cc(OC)c1OC	none (no result: Mito fusion yeast)
O=C(COCc1ccccc1)N1CC[C@H]2[C@H](CCCN2Cc2ccc(F)cc2)C1	none (no result: Abeta rescue, aSyn rescue, TDP-43 yeast inh, Mito fusion yeast)
CC(=O)Nc1cccc(NC(=O)Cn2cnc3c2c(=O)n(C)c(=O)n3C)c1	none (no result: aSyn rescue, Mito fusion yeast)
Cc1ccc(S(=O)(=O)N(CC(=O)N2CCN(c3ccc(F)cc3)CC2)C2CCCCC2)cc1	FUS yeast rescue inconclusive, TDP-43 yeast inh 20µM
N/C(CC1CC1(Cl)Cl)=N\OC(=O)c1ccccc1 (stereo not drawn)	TDP-43 yeast inh 18µM
CCCCNC(=O)C[C@H]1C[C@@]2(C(=O)OC)C(=C[C@H](C(C)C)O[C@@H]2C2CC2)N(Cc2ccc(Cl)cc2Cl)C1=O	none (no result: Abeta rescue, aSyn rescue, TDP-43 yeast inh, Mito fusion yeast)
COc1cc2ccccc2cc1C(=O)N1CCN(C(C)=O)CC1	none
COc1ccc2c(c1)-c1ccccc1S(=O)(=O)N2C	TDP-43 yeast inh 11.2µM
CC12CCC(C(=O)Nc3ccc(Cl)cc3)([C@H](Br)C1=O)C2(C)C (stereo partly drawn)	Abeta rescue inconclusive, TDP-43 yeast inh inconclusive
CCOC(=O)C1=CCC(c2ccccc2Cl)N(S(=O)(=O)c2ccc(C)cc2)C1 (stereo not drawn)	FUS yeast rescue inconclusive (no result: Mito fusion yeast)
Cc1cccc(-c2nnc(SCC(=O)N3CCOCC3)o2)c1	none

High-throughput results (PubChem BioAssay)
